The supplement of paper PMC6555819

What was measured:
Experiment in all cases: PBM binding z-score (relative to random genomic background probes); higher = stronger binding; sequences stand for … in GC…GCGATTGACAGCGTAGAATGAAGG
[1] = system: RARb homodimer (NR concentration 270 nM)
How it was run: (§1)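 The probes on custom Agilent 4×180K protein-binding microarrays were double-stranded, with 34-nt variable regions bearing direct-repeat seeds, single-nucleotide variants, half-site ablations and random human genomic background sequences. Incubation lasted 1 h with ligand-free nuclear receptor dimers in PBS pH 7.4, 2% milk, 0.02% Triton X-100, 1 mM DTT, 0.2 mg/mL BSA and 0.4 mg/ml salmon testes DNA. Antibodies against each partner (one per run) detected bound dimers, and fluorescence scans were regression-normalized. Binding z-scores take the random background probes as reference.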

[2] = system: RARg:RXRa (NR concentration 270 nM, RXRa partner concentration 90 nM)
How it was run: as §1

[3] = system: RARg homodimer (NR concentration 270 nM)
How it was run: as §1

[4] = system: RXRa DBDmut IVT, anti-RXR (DBD mutation: RXRa K156A/R161A, NR concentration 90 nM)
How it was run: as §1

[5] = system: RXRa homodimer (NR concentration 180 nM)
How it was run: as §1

[6] = system: THRa:RXRa (NR concentration 90 nM, RXRa partner concentration 90 nM)
How it was run: as §1

[7] = system: THRa homodimer (NR concentration 90 nM)
How it was run: as §1

[8] = system: VDR homodimer (NR concentration 270 nM)
How it was run: as §1

| Sequence | PBM binding z-score [1] | PBM binding z-score [2] | PBM binding z-score [3] | PBM binding z-score [4] | PBM binding z-score [5] | PBM binding z-score [6] | PBM binding z-score [7] | PBM binding z-score [8] |
| --- | --- | --- | --- | --- | --- | --- | --- | --- |
| CCTATTAATTGACCATAAGGGCAACCGAAGCTCG | 1.91 | 0.926 | 1.1 | 0.931 | 0.841 | 1.63 | 1.81 | 1.85 |
| CTACAAAGGTGAACAAGGTCGTTGATTACTATTC | 3.33 | 3.64 | 3.01 | 1.76 | 3.64 | 3.69 | 1.37 | 2.51 |
| TAGCCTCGGTCATGCGGGCCAGTATAGTGTCGGC | 1.58 | 1.57 | 2.52 | -1.04 | -0.228 | -0.135 | -0.62 | -0.697 |
| AGTCAAAGTTCACTAGGAAACGTAAGATTCAGCT | 3.48 | 4.86 | 5.62 | 3.98 | 3.71 | 1.3 | -0.55 | 3.64 |
| ATCTCTAGGTGAAGTTCAGTGAAAGATCGATAGA | 1.53 | 1.3 | 1.46 | 0.512 | 0.437 | 1.19 | 0.0183 | 0.509 |
| ATATGTAGTTTAGCTGGGGTCATTCAGACTAGGC | 3.66 | 3.73 | 2.48 | 2.23 | 5.23 | 4.49 | 3.19 | 5.03 |
| AGTCAAAATTCAGGACGAGGTAACGTAAAGCACG | -0.0538 | 0.203 | 0.422 | -0.303 | 0.601 | 1.99 | 1.64 | 0.0292 |
| CGAACTAGGTCATCCCGGACAGTGAATACATTGA | 2.84 | 3.68 | 4.66 | 2.33 | 2.6 | 2.86 | 1.4 | 1.91 |
| TCTGCTAGATCAACGATGGTCAGCTAATCTGCTA | -0.588 | -0.514 | -0.512 | -0.127 | -0.276 | -0.945 | -1.71 | -1.45 |
| CCTTACGGGTCACTGAGAGGTTATAGCATTTGGA | 3.75 | 6.72 | 4.64 | 1.75 | 5.62 | 3.46 | 0.613 | 1.78 |
| TCGAGTAGGTTAGTCGGGGCATTCGGCCAACATA | 0.848 | -0.0623 | 0.0417 | -0.081 | -0.218 | 0.974 | -0.521 | 0.124 |
| ACAGACAGGTGATGAAGGTAACTAAGGCTATCAT | 0.434 | 0.422 | 0.552 | -0.521 | 0.185 | 1.28 | 0.245 | -0.317 |
| CCTACTGGGCGAAAAAGGTCATTGATGCCGATAA | 4 | 3.97 | 3.43 | 0.151 | 4.51 | 3.05 | -0.0329 | 1.75 |
| GGAACGAGGGCATTCGAGTTGCTAGCATGGCGAT | 0.541 | 0.857 | 1.12 | 2.88 | 0.425 | 2.25 | -0.87 | 2.87 |
| ATATTTAGGTTAAGGGTCATTCAGGTTGGTTCGC | 4.22 | 4.81 | 3.84 | 2.51 | 5.68 | 3.95 | 3 | 5.16 |
| AGTCAAAGTTCACCTAGGTAACGTAAGATATGCT | 4.16 | 5.65 | 6.29 | 4.26 | 4.86 | 3.51 | 0.406 | 3.86 |
| ATATGTGGGTTAGCTGGGGTCATTCAGACTAGGC | 3.54 | 3.97 | 2.93 | 2.16 | 5.59 | 5 | 3.84 | 5.73 |
| CCGACTAGGTTATGGGGCATTCAGGCAACGGTGA | 1.03 | 0.358 | 0.34 | -0.142 | 0.666 | 0.586 | 0.24 | 0.126 |
| ACTTACGGTTCAACGAGGTTATAGCACGCGTATA | 1.54 | 2.25 | 1.14 | 3.49 | 3.22 | 3.06 | 0.878 | 5.32 |
| GGAACCAGGGCATTCGAGTTGATAGCATGGCGAT | 1.54 | 1.05 | 1.49 | 1.17 | 0.534 | 2.66 | 0.671 | 1.97 |
| TCTTGTAGATCAGCAGGTTAACAAAGCTGGCCAA | 0.38 | 0.348 | -0.352 | 0.44 | 0.609 | 0.517 | -0.468 | -0.328 |
| CGAACTAGGTCACAGAGGTCAAAGTCCGTGCGTA | 5.38 | 7.57 | 7.52 | 3.54 | 8.15 | 4.58 | 2.83 | 6.98 |
| GCGACTGGGGCAAAGAAGGTTACCATAAGGTTGG | 1.92 | 1.19 | 1.02 | -0.00563 | 0.942 | 2.77 | 0.225 | 0.247 |
| ATCTCTAGGTAACCAAGTGCAGTGAATGCCGAAC | 0.232 | 0.129 | 0.205 | 0.0153 | 0.0437 | 0.515 | 0.223 | 0.337 |
| AGGATGAGGTTATTAAGATCAGGGAATTGCGGTC | 1.49 | 1.41 | 1.1 | 1.78 | 1.9 | 2.24 | 1.47 | 1.97 |
| ACTCGGAGGAAAAAGGTCAGAGCTACGCCAGTGA | 4.12 | 4.09 | 3.97 | -0.291 | 3.67 | 2.24 | -0.145 | 0.161 |
| CGAACTAGGTCATCCAGGACAGGGAATACATTGA | 2.82 | 3.79 | 4.29 | 2.17 | 2.65 | 3.52 | 1.93 | 1.73 |
| CGTCCAAGGTCATAGGAGGTCAGGGAAGACAGAT | 5.2 | 6.79 | 7.15 | 3.89 | 6.99 | 5.41 | 3.54 | 4.28 |
